Our source for the composite z-score, z-score and composite Z-score values is PubChem BioAssay.

Active and inactive are the calls of the source.

The test system of experiment [1] is Human papillomavirus type 1a protein E7 (residues 44-93). Description: small molecules binding HPV E7 44-93 – biochemical, small-molecule microarray, residues 44-93, 635 nm fluorescence, primary screen (AID 1108).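 Further: E7 fragment applied at 1 µg/mL in TBST for 1 h at 4 C; score combines spot fluorescence with its signal to noise ratio.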 The settings on record: fluorescence 635 nm, higher = more signal.
The nature of experiment [2]: hepatitis C replication reporter changes, two-sided – Huh7 cells, luciferase reporter, HCV replication inhibitor project, primary screen (AID 1109).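 Further: huh7 hepatoma cells harbouring a luciferase neomycin HCV replicon reporter; luciferase luminescence as measure of HCV replicon replication; test concentration not given here.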 As to conditions: Huh7 HCV replicon luciferase reporter, 48 h; higher = more signal. On the technique in general: In a reporter assay the amount or activity of a reporter protein is the signal.
In experiment [3] the target is Left-right determination factor 2 (Homo sapiens) (UniProt O00292). Nature of the experiment: small molecules binding LEFTY2 protein – biochemical, small-molecule microarray, 635 nm fluorescence scan, primary screen (AID 1110). As to conditions: higher = more signal.
Chain of Left-right determination factor 2 (Homo sapiens) (O00292 whole entry, looked up): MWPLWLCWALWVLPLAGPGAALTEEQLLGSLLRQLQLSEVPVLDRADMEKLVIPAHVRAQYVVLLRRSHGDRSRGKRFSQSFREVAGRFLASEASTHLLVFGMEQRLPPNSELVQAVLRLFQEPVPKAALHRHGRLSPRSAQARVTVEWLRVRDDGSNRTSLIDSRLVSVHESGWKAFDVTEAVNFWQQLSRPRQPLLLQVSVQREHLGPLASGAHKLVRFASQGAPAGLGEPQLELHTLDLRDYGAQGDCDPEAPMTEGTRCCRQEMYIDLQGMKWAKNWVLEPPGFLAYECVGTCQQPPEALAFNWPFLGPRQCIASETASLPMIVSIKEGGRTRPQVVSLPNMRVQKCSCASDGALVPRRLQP
The target of experiment [4] is Calmodulin-1 (Homo sapiens) (UniProt P0DP23). Nature of the experiment: small molecules binding calmodulin-1 with EGTA – biochemical, small-molecule microarray, Cy5-labelled CALM1, profiling panel (AID 1111).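 Further: labelled calmodulin applied in Tris saline Tween buffer holding calcium plus EGTA and DTT.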 As to conditions: Cy5-CALM1 binding fluorescence, higher = more signal.
Experiment [5] has the same target. Description: small molecules binding Ca-loaded calmodulin-1 – biochemical, small-molecule microarray, Cy5-labelled CALM1, plus calcium, artefact control for SMM control-protein annotation, profiling panel (AID 1112).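 Further: score merges spot fluorescence with signal to noise from triplicate slides.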 As to conditions: Cy5-CALM1 binding fluorescence, higher = more signal.
Experiment [6] is described as follows: probe aWnt5a binding to arrayed compounds – biochemical, biotinylated probe, 635/667 nm fluorescence, primary screen (AID 1113).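 Further: score merges 667 nm fluorescence intensity with signal-to-noise per printed feature.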 As to conditions: small-molecule microarray, higher = more signal.
A short description of experiment [7]: probe aShh binding to arrayed compounds – biochemical, biotinylated probe, 635/667 nm fluorescence, primary screen (AID 1114).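 Further: probe is biotin-labelled aShh protein from a stem cell growth factor screen; measures binding of labelled protein to compounds printed on the slide; score merges feature fluorescence at 667 nm with signal-to-noise.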 As to conditions: small-molecule microarray, higher = more signal.
A short description of experiment [8]: probe aNog binding to arrayed compounds – biochemical, biotinylated probe, 635/667 nm fluorescence, primary screen (AID 1115).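 Further: probe is biotinylated aNog protein used at 0.15 µg/mL for 1 h at 4 C; z-score combines 667 nm fluorescence of each spot with its signal to noise.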 As to conditions: small-molecule microarray, higher = more signal.
Experiment [9] addresses Torsin-1A-interacting protein 1 (Homo sapiens) (UniProt Q5JTV8). Description: compound microarray binding of lysate hLAP1 – cell lysate, small-molecule microarray, COS7 lysate, 635/667 nm fluorescence, primary screen (AID 1116). The settings on record: 635 nm fluorescence, higher = more signal.
The target of experiment [10] is Alpha-bungarotoxin (Bungarus multicinctus) (UniProt P60615). Nature of the experiment: compounds binding labelled alpha-BTX control protein – biochemical, small-molecule microarray, Alexa647 label, 635/667 nm fluorescence, artefact control for SMM control protein annotation, profiling panel (AID 1117). As to conditions: alpha-BTX-A647 binding fluorescence, higher = more signal.
Chain of Alpha-bungarotoxin (Bungarus multicinctus) (P60615 whole entry, looked up): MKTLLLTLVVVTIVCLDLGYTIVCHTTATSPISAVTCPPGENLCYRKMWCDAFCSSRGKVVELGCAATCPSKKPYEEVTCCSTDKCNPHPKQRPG

For experiment [11], the target named is Albumin (Bos taurus) (UniProt P02769). Nature of the experiment: compounds binding labelled BSA control protein – biochemical, small-molecule microarray, Alexa647 label, 635/667 nm fluorescence, artefact control for SMM control protein annotation, profiling panel (AID 1118).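 Further: score merges 667 nm emission intensity and signal-to-noise per printed compound spot.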 The settings on record: BSA-A647 binding, fluorescence 635 nm, higher = more signal.
Chain of Albumin (Bos taurus) (P02769 whole entry, looked up): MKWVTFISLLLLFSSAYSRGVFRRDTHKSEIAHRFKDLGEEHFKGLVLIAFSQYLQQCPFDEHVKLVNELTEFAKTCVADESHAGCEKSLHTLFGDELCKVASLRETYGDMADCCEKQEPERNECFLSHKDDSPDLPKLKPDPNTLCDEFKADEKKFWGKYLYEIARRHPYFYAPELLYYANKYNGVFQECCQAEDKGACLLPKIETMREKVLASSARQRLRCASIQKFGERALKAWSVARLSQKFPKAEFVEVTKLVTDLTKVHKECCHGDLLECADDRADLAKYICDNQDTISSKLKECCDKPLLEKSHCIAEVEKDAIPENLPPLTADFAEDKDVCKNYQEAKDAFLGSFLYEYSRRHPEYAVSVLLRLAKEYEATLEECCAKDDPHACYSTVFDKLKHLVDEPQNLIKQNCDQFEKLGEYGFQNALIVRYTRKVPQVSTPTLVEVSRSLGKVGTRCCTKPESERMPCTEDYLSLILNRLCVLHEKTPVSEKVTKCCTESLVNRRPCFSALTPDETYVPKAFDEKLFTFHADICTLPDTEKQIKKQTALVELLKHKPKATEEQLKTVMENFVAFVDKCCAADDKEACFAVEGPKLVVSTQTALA

Experiment [12] is described as follows: probe aXIP binding to arrayed compounds – biochemical, NeuroSMM set, 635/667 nm fluorescence, primary screen (AID 1119).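 Further: probe is the protein aXip251-270 applied at 1 µg/mL to compound-printed slides; binding of probe to printed compounds measured as 667 nm fluorescence plus signal to noise.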 The settings on record: small-molecule microarray, higher = more signal, called active from +8 up or from −8 down.
Experiment [13] can be described thus: probe aNOTCH3 binding on compound microarray – biochemical, small-molecule microarray, 635/667 nm fluorescence, primary screen (AID 1120).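 Further: probe is a biotin-tagged antibody raised against NOTCH3 rather than NOTCH3 protein; score merges spot fluorescence near 667 nm with spot signal to noise.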 The settings on record: higher = more signal.
A short description of experiment [14]: probe aNOTCH2 binding on compound microarray – biochemical, small-molecule microarray, 635/667 nm fluorescence, primary screen (AID 1121).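 Further: score merges feature fluorescence read at 667 nm with its signal to noise.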 As to conditions: higher = more signal.
Experiment [15] concerns the target Carbonic anhydrase 2 (Homo sapiens) (UniProt P00918). Nature of the experiment: compounds binding carbonic anhydrase 2 – biochemical, small-molecule microarray, Alexa647-labelled CAII, profiling panel (AID 1122). The settings on record: CAII-A647 binding fluorescence, higher = more signal.
Experiment [16] can be described thus: COS7 lysate on small-molecule microarray, probe aHis, 635 nm (AID 1123).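 Further: z-score combines 667nm fluorescence intensity with signal-to-noise per printed compound spot.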 The settings on record: COS7 cell lysate, fluorescence, higher = more signal.
Experiment [17] can be described thus: probe aLAP1 signal on lysate-treated microarray – cell lysate, small-molecule microarray, COS7 lysate, primary screen (AID 1124).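 Further: lysate comes from COS7 cells expressing LAP1 and is applied at 0.3 µg/mL; score merges spot fluorescence near 667 nm with signal-to-noise over triplicate slides.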 The settings on record: probe aLAP1, fluorescence, higher = more signal.
Experiment [18] has as its system Sam68 (KHDRBS1). Description: compounds binding KHDRBS1 protein – biochemical, small-molecule microarray, 635 nm fluorescence, primary screen (AID 1125).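 Further: score merges 667 nm channel intensity with signal to noise over triplicate slides.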 As to conditions: higher = more signal.
The subject of experiment [19] is Chordin-like protein 2 (CHRDL2). Nature of the experiment: compounds binding chordin-like 2 – biochemical, small-molecule microarray, 635 nm fluorescence, primary screen (AID 1126).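 Further: printed compound slides probed with Chrdl2 protein at 4 µg/mL for 1 h at 4 C; score merges 667 nm emission intensity with signal to noise over three replicate slides.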 As to conditions: fluorescence 635 nm, higher = more signal.
Experiment [20] addresses Concanavalin-A (Canavalia ensiformis) (UniProt P02866). Description: compounds binding concanavalin A lectin – biochemical, small-molecule microarray, Alexa647 label, 635 nm, artefact control for SMM control protein annotation, primary screen (AID 1127).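 Further: z combines 667 nm emission intensity with signal-to-noise across three replicate slides.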 The settings on record: ConA-A647 binding fluorescence, higher = more signal.

Chain of Concanavalin-A (Canavalia ensiformis) (P02866 whole entry, looked up): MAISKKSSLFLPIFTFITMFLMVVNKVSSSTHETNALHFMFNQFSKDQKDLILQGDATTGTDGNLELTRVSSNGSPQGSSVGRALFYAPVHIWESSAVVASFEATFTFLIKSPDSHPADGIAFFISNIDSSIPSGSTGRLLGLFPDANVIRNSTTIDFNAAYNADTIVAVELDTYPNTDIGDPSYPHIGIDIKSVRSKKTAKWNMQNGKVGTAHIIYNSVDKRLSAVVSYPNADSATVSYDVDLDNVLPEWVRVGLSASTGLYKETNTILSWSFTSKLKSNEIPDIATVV
Chain of Torsin-1A-interacting protein 1 (Homo sapiens) (Q5JTV8 whole entry, looked up): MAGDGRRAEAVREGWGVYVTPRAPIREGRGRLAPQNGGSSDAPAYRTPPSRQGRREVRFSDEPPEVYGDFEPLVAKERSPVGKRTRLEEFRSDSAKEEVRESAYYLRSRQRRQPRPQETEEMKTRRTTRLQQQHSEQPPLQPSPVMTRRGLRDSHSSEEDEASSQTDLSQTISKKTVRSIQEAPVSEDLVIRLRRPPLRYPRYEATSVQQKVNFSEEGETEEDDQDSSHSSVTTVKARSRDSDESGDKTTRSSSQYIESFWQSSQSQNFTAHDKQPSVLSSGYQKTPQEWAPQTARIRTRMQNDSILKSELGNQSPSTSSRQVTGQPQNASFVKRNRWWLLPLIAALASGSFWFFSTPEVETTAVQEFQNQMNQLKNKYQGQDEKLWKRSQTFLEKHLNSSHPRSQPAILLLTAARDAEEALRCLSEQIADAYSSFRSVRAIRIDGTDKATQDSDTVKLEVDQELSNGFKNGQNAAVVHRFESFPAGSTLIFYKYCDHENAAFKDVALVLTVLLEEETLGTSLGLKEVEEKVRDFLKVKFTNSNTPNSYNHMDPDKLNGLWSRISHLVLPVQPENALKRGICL

Regarding `CCOC(=O)C1=C[C@@H](C(C)(C)C)N(S(=O)(=O)c2ccc(C)cc2)[C@H]1c1ccccc1Cl`, the composite z-score in experiment [1] is 0.694; in experiment [3], 0.633; in experiment [4], 1.95; in experiment [5], 0.84; in experiment [6] it was 0.1; in [7], -0.177. In addition, the composite z-score in experiment [8] was 0.527; in experiment [9] it was 1.13; in experiment [10], 1.73; in experiment [11] it was 0.981; in experiment [13] it was 0.0203; in experiment [14] it was 0.0423. Further, the composite z-score in experiment [15] was 0.223; in experiment [16], 1.72; in experiment [17], 0.472; in experiment [18] it was 1.32; in [19] it was -0.584; in [20], 1.12. In experiment [2], this compound had a z-score of -1.8. Besides, the composite Z-score in [12] is 0.102 (inactive).
Turning to `COCCOC(=O)N1C(=O)[C@@]2(c3cc(C#CCC(C(=O)OC)C(=O)OC)ccc31)[C@H](c1ccc(OCCO)cc1)N1[C@H](c3ccccc3)[C@H](c3ccccc3)OC(=O)[C@H]1[C@@H]2C(=O)N1CCCCCCC1`, the composite z-score in experiment [1] was determined as 1.21; in experiment [3], 1.13; in [4] it was 2.57; in experiment [5] it was 1.53; in [6], 0.816; in experiment [7], 2.6. Also, the composite z-score in experiment [8] is 3.08; in experiment [9], 3.22; in experiment [10] it was 2.32; in experiment [11], 0.256; in experiment [13], 1.77; in experiment [14], 0.597. Further, the composite z-score in [15] stood at 0.604; in [16] it was 3.41; in [17], 0.986; in [18] it was 1.3; in experiment [19] it was 1.3; in experiment [20] it was 1.1. Besides, the z-score in experiment [2] was -0.735. Also, the composite Z-score in experiment [12] was 2.32 (inactive).
Turning to `CCc1cccc(NC(=O)O[C@H]2[C@H](OC(=O)Nc3ccc4c(c3)OCO4)[C@H](OC(=O)Nc3ccc4c(c3)OCO4)[C@@H](OC)O[C@@H]2CO)c1`, the composite z-score in experiment [1] was 1.47; in experiment [3], -0.263; in experiment [4] it was 0.949; in experiment [5], -0.943; in experiment [6] it was -0.0087; in [7] it was 0.131. Also, the composite z-score in experiment [8] was -0.312; in experiment [9], 0.154; in experiment [10], 1.18; in experiment [11], 0.208; in [13], 0.337; in experiment [14], 0.817. The composite z-score in experiment [15] is 0.486; in experiment [16], 2.46; in [17], -0.0378; in [18], 1.29; in [19] it was -0.0095; in experiment [20], 1.14. Moreover, in experiment [2], the z-score is -0.548. For the same compound, the composite Z-score in experiment [12] was 1.31 (inactive).
For `CCCCCCCCCCC(O)C1C=CC2C(=O)N(C)C(=O)C2N1N1CCCCC1` (stereo not given), the composite z-score in [1] was -0.469; in [3], -2.49; in [4] it was -0.311; in experiment [5], 1.4; in [6], -0.196; in experiment [7], 0.0278. Also, the composite z-score in experiment [8] was 0.715; in [9] it was -0.428; in [10], -1.09; in experiment [11], -0.377; in experiment [13], -0.256; in [14], -0.135. In addition, the composite z-score in experiment [15] was -0.284; in experiment [16] it was 0.879; in experiment [17] it was 0.582; in [18], -0.555; in experiment [19] it was -2.31; in experiment [20], -1.13. In [2], this compound gave a z-score of -0.941. Also, the composite Z-score in experiment [12] was -0.0231 (inactive).
Consider `COC(=O)[C@@]1(Cc2ccccc2CN=[N+]=[N-])COC(c2ccc(OCCCO)cc2)=N1`, for which the composite z-score is -0.273 in [1]; -2.75 in [3]; -0.759 in experiment [4]; 0.0354 in [5]; -0.292 in experiment [6]; 1.69 in experiment [7]. Further, the composite z-score in experiment [8] was 0.199; in [9] it was 0.202; in [10] it was 3.02; in [11], 0.426; in [13], -0.425; in experiment [14], -0.0959. Further, the composite z-score in experiment [15] is 0.0365; in experiment [16], 2.27; in experiment [17] it was -0.365; in experiment [18] it was 0.424; in [19], -2.4; in [20], -1.38. The compound also gave a z-score in experiment [2] of -0.221. Also, the composite Z-score in experiment [12] is 0.978 (inactive).
On to `CCCCC(O)C1C=CC2C(=O)N(C)C(=O)C2N1Nc1ccccc1` (stereo not given), for which the composite z-score in [1] was 1.18; in experiment [3] it was -0.431; in [4], 0.259; in experiment [5], 0.032; in experiment [6], 0.0044; in [7], -0.301. Moreover, the composite z-score in [8] is -0.0683; in experiment [9], 1.02; in experiment [10], 0.27; in experiment [11], 0.555; in [13] it was 0.138; in [14], -0.0708. In addition, the composite z-score in [15] was 0.72; in [16], 2.06; in experiment [17], 0.182; in experiment [18] it was 1.29; in [19], -0.107; in experiment [20], 0.31. This compound also displayed a z-score in experiment [2] of -0.413. In addition, the composite Z-score in experiment [12] was 0.267 (inactive).
